Compound activity from PubChem BioAssay.
Abeta yeast res = restores growth of yeast expressing A-beta42 peptide | 410,000 tested, 0.063% active | Potency, µM (doses to about 46.1 µM), hits mostly activators | yeast expressing A-beta42, growth rescue, OD600, 48 h; response scale: 0% DMSO, 100% iron-clioquinol control; further: nearly all actives have a fitted effect of over 55% in size
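Growth rescue measured by 600 nm absorbance after 48 h yeast culture at 30 C with compound. Values normalized between DMSO and an equimolar ferric chloride plus clioquinol control.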
FUS yeast rescue = suppressors of FUS proteinopathy in yeast; S. cerevisiae FUS-expressing, growth rescue, OD600, 24 h; Potency, µM (series often up to 76.6 µM), hits mostly activators; 390,000 tested, 0.24% active;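 further: plate controls were DMSO vehicle for no effect and reference control for full effect; nearly all actives have a fitted effect of over 55% in size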
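Absorbance at 600 nm, taken 24hr after compound addition, measured rescue of FUS-yeast growth at 30C. Induction used 2% galactose with seeding at OD 0.005. Controls: CP55940 from 92uM final, DMSO only.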
Mito fusion yeast = mitochondrial division inhibition or fusion activation; S. cerevisiae fusion-defective mutant growth rescue, CellTiterGlo 48 h; Potency, µM (titrated, usually from 46.1 µM), for the others: top-dose growth rescue (activation), usual class: activators; 320,000 tested, 0.23% active; further: % of control where 0% means no effect; nearly all actives have a fitted effect of over 45% in size
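Read-out: ATP-based luminescence (CellTiterGlo, 10 min ambient) reporting growth of fusion-defective ts yeast after 48 hours at 37C on glycerol/ethanol YPEG medium in the presence of compound.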
aSyn rescue = inhibitors of alpha-synuclein toxicity in yeast | Yeast expressing alpha-synuclein, growth rescue, BacTiter-Glo, 24 h | Potency, µM (top dose mostly 46.1 µM), for the others: top-dose growth rescue (activation), hits mostly activators | 370,000 tested, 0.14% active | AID 652106; further: % of control where 0% means no effect; nearly all actives have a fitted effect of over 65% in size
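Galactose-induced alpha-syn yeast (OD600=0.02, raffinose-pregrown) + pinned cpd, 24 hr, 30 deg C; growth by BacTiter-Glo luminescence. Growth restoration scores as activation.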
TDP43 rescue = inhibitors of TDP-43 toxicity in yeast. AID 652104. TDP-43 expressing yeast growth rescue, BacTiter-Glo, 24 h. Potency, µM (top dose mostly 46.1 µM), for inactives: at the highest dose growth rescue (activation), most hits filed as activators. 410,000 tested, 1.8% active; further: % of control where 0% means no effect; nearly all actives have a fitted effect of over 50% in size
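Galactose-induced TDP-43 yeast, OD600=0.02, compound pinned; 24 hr, 30 deg C; BacTiter-Glo luminescence for growth. Inhibitors of TDP-43 toxicity read as activators.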
* marks the source's active call; other numbers are inactive results; i = inactive; ? = inconclusive; nt = no result shown. Hits are enriched below; roughly 2.2% of the tested compounds scored in any of these assays. The call rests on the fitted dose curve; in most records, active means well fitted curve in the direction sought with a large enough effect; inconclusive means small, poorly fitted or top-dose-only effect, or another doubt; inactive means no such curve, though single readings can be large; an effect the other way counts as inactive or inconclusive. Potency means the concentration at half of the fitted maximal effect.

SMILES | Abeta yeast res | FUS yeast rescue | Mito fusion yeast | aSyn rescue | TDP43 rescue
COC(=O)c1c(C)oc2c1cc(NS(=O)(=O)c1c(C)cc(C)cc1C)c1ccccc12 | i | i | nt | nt | 18%
CC1CCCN(c2ccc(C(=O)Nc3ccc4c(c3)OCO4)cc2[N+](=O)[O-])C1 (stereo not drawn) | i | ? | 18µM* | 11% | ?
O=C(Cc1ccccc1F)Nc1nc(-c2ccc(F)cc2)cs1 | i | i | 14% | -7% | 13µM*
O=C(Nc1cccc(C(F)(F)F)c1)C1Cc2c(-c3cccc(F)c3)ccnc2O1 (stereo not drawn) | i | ? | nt | ? | 25µM*
Fc1ccc(-c2noc3ncnc(N4CCN(c5ccccc5)CC4)c23)cc1 | i | i | nt | -8% | 25µM*
COC(=O)[C@]12C[C@H](CC(=O)N3CCOCC3)C(=O)N(Cc3cccc4ccccc34)C1=C[C@H](C(C)(C)C)O[C@@H]2C | nt | 22µM* | nt | nt | nt
CCSC(=O)N1c2ccc(OC)cc2C=CC1C#N (stereo not drawn) | i | nt | nt | 4% | 22µM*
Cc1oc(-c2ccccc2Cl)nc1CSCC(=O)N1CCCC1 | i | i | -4% | -1% | 13µM*
c1csc(Cn2c(-c3cccs3)nc3ccccc32)c1 | i | i | 8% | -16% | 13µM*
O=C(NC(=S)NC1CCCc2ccccc21)c1ccco1 (stereo not drawn) | 11µM* | i | -13% | -11% | ?
COc1ccc(C(=O)NC(=S)NNC(=O)[C@H]2C[C@@H]2c2ccccc2)cc1OC | ? | i | -15% | 18µM* | 28%
Cc1ccc(-n2nnnc2C(Cl)c2nnnn2-c2ccc(C)cc2)cc1 | i | i | 6% | -47% | 3.5µM*
O=c1c2ccccc2nnn1CSc1ccc2c(c1)OCCO2 | i | i | -3% | ? | 11µM*
S=C(Nc1ccc(Cl)cc1)c1nc2ccccc2[nH]1 | i | nt | 13% | -32% | ?
CSc1ccc(Cn2c(C)c(C(=O)NCc3ccc(Cl)c(Cl)c3)sc2=O)cc1 | ? | ? | nt | 1% | 12%
CCOC(=O)CSc1nnc2c3ccccc3n(C)c2n1 | i | i | -2% | -1% | 13µM*
COc1ccc(C(=O)C=Cc2ccc3c(c2)OCO3)cc1OC | i | i | nt | -1% | 14µM*
C=CCN(CC=C)c1ccc(/C=C/c2ccnc3ccccc23)cc1 | nt | nt | nt | -29% | nt
CCOc1ccccc1NC(=O)NC(CC)c1c(-n2cccc2)sc2c1CCN(C)C2 (stereo not drawn) | i | i | nt | nt | 9%
CN(c1ccccc1)c1nc(-n2ccnc2)nc(-n2ccnc2)n1 | i | i | -8% | 28% | ?
O=C(Cn1c(=O)c2ccccc2n(CC(=O)Nc2ccc(Cl)cc2)c1=O)NCCc1ccccc1 | i | i | nt | nt | -1%
CC(C)(C)S(=O)N1Cc2cc(C(=O)NCc3ccc(Oc4ccccc4)cc3)nc(-c3cccc(-c4cc5ccccc5o4)c3)c2[C@@H]1CCO (stereo partly drawn) | i | 32µM* | nt | -32% | 22µM*
CC(Oc1cccc(Br)c1)C(=O)NNC(=O)c1ccccn1 (stereo not drawn) | ? | i | nt | ? | 25µM*
Cc1cccc(-n2nc([N+](=O)[O-])c(=NCc3cccnc3)n2O)c1 | i | i | 5% | -12% | ?
Brc1cccc[n+]1Cc1ccccc1C[n+]1ccccc1Br | nt | nt | nt | -6% | nt
SMILES | Abeta yeast res | FUS yeast rescue | Mito fusion yeast | aSyn rescue | TDP43 rescue
C[C@H](O)[C@@H]1CN2CCc3c([nH]c4c(-c5ccccc5)cccc34)[C@@H]2C[C@@H]1N(C)CC1CCCCC1 | nt | i | nt | nt | nt
NC(=O)c1cc(C(=O)c2cccc(Cl)c2Cl)c[nH]1 | i | i | -6% | 0% | -6%
O=C(NCCc1ccccc1)OCc1cn(Cc2ccc(F)cc2)nn1 | nt | i | nt | nt | nt
Cc1cccc(C)c1NC(=O)C(C1CC1)n1c(=O)c(-c2cc3ccccc3[nH]2)nc2ccccc21 (stereo not drawn) | i | 5.6µM* | nt | ? | ?
N#Cc1ccc(C2=CC(=O)C[C@H](c3ccc4c(c3)OCO4)C2)cc1 | i | ? | 18% | -2% | 18µM*
CCCCN(C)C(=O)c1sc(=O)n(Cc2ccc(Cl)c(Cl)c2)c1C | i | i | nt | ? | 25µM*
Cc1cc(NC(=O)Cn2nc(C)n3cccc3c2=O)ccc1Br | i | i | nt | nt | 1%
Cc1cccc(-c2cc(NC(=O)C(C)(C)C)n(-c3ccccc3)n2)c1 | i | i | nt | nt | ?
Cc1ccc(C2CCN(C(=O)Nc3ccccc3)C2)cc1 (stereo not drawn) | i | i | -1% | 7% | 10µM*
O=C(NC(=S)N1CCN(c2ccc([N+](=O)[O-])cc2Cl)CC1)c1ccco1 | i | nt | ? | -4% | -2%
COC(=O)C[C@H]1CC[C@H]2[C@H](COc3ccc(NC(=O)c4cccs4)cc3C(=O)N2C)O1 | nt | i | nt | nt | nt
O=c1c(Cl)c(Nc2cccc(Cl)c2)cnn1-c1nc2ccccc2s1 | i | i | ? | 4% | 9%
Fc1ccc(-c2nc3ccc(Cl)cn3c2Cc2ccccc2)cc1 | i | i | nt | 23% | 35µM*
CSc1nnc2c3cc(F)ccc3n(C)c2n1 | i | i | -3% | 2.8µM* | 6.3µM*
COC(=O)CCc1sc(Nc2ccc(OC)cc2)nc1-c1ccc(OC)cc1 | i | i | nt | nt | 0%
CC(=O)N1N=C(N)SC1c1cccc([N+](=O)[O-])c1 (stereo not drawn) | i | i | -3% | -3% | 4%
CC1CCN(C(=O)C2CCCN(C(=O)c3ccc4c(c3)NC(=O)CS4)C2)CC1 (stereo not drawn) | nt | i | nt | nt | nt
COc1cc(S(=O)(=O)NCc2ccc3c(c2)OCO3)ccc1F | i | i | -13% | 11% | ?
COc1ccccc1-c1nc(C(=O)NCC2CCCO2)cc2c1[nH]c1ccccc12 (stereo not drawn) | i | ? | 15% | -12% | 20µM*
Cc1cccc(CCNC(=O)Cn2ncc3c2-c2cc(C)ccc2OC3)c1 | nt | i | nt | nt | nt
Cc1ncsc1CCOC(=O)C12CC3CC(CC(C3)C1)C2 | i | i | -1% | -6% | 20µM*
COC(=O)NC1c2ccccc2Oc2ccc(C)cc21 (stereo not drawn) | i | i | 4% | 3% | 13µM*
COc1ccccc1CNC(=O)c1cnc(N2CCCC2)nc1C | i | i | nt | nt | ?
COc1ccc(Cn2cc(CN3CCc4onc(-c5ccc(Br)cc5)c4C3=O)nn2)cc1 | i | ? | nt | 19% | 18µM*
C=C1C[C@@]23CC[C@H]4[C@@](C)(CCC[C@@]4(C)C(=O)O)[C@@H]2CC[C@]1(O)C3 | nt | nt | ? | 0% | nt
CCc1ccc(NC(=O)CSc2nc3ccccc3nc2Cc2ccccc2OC)cc1 | i | i | nt | nt | -35%
Cc1ccc2oc(=O)n(CCCOc3ccc(Cl)cc3)c2c1 | i | i | nt | nt | 29%
CCCN(CCC)C(=O)c1ccc2c(c1)OCO2 | i | i | 1% | 2% | -1%
